Bioassay records deposited in PubChem BioAssay by several laboratories.
An excerpt weighted towards active compounds, which were near 5% of everything screened.
SENP7 block – SENP7 protease inhibition | Q9BQF6 | 330,000 tested, 1.5% active | inhibition, % at 5 µM | recombinant SENP7, Z-RLRGG-aminoluciferin luminescence, 40 min | AID 434973;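 active = inhibition above about 50% at the single test dose, limit read from the data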
AHR act – activates the human aryl hydrocarbon receptor; P35869; AHR-responsive luciferase reporter cells, luminescence; activation, % at 5 µM; 320,000 tested, 2.5% active; in the data active = activation above about 47%
EBI2 antag – EBI2 (human) antagonism. P32249. EBI2 beta-arrestin recruitment, luminescence, 7a,25-OHC stimulated. inhibition, % at 5 µM. 360,000 tested, 0.81% active. AID 651636; in the data active = inhibition above about 38%;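 note: enzyme fragment complementation signal reports receptor beta-arrestin coupling in cells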
SENP8 block-1 – blocks human SENP8 cleavage of Nedd8 substrate; recombinant SENP8, Nedd8 substrate fluorescence; inhibition, % at 20 µM; 360,000 tested, 0.64% active; AID 602440; in the data active = inhibition mostly above about 40%, no sharp cut-off; inactive = mostly below about 27%
SENP8 block-2 – inhibitors of human SENP8 protease; Q96LD8; purified SENP8, Z-RLRGG-aminoluciferin cleavage, luminescence; inhibition, % at 10 µM; 330,000 tested, 1.2% active; in the data active = inhibition above about 50%
SENP6 inh – SENP6 protease inhibition | Q9GZR1 | Recombinant SENP6 catalytic domain, aminoluciferin luminescence | inhibition, % at 10 µM | 330,000 tested, 1.8% active | AID 2599;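 active = inhibition above about 50% at the single tested dose, limit read from the data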
Target sequence (Q9GZR1 628-1112 limits assumed): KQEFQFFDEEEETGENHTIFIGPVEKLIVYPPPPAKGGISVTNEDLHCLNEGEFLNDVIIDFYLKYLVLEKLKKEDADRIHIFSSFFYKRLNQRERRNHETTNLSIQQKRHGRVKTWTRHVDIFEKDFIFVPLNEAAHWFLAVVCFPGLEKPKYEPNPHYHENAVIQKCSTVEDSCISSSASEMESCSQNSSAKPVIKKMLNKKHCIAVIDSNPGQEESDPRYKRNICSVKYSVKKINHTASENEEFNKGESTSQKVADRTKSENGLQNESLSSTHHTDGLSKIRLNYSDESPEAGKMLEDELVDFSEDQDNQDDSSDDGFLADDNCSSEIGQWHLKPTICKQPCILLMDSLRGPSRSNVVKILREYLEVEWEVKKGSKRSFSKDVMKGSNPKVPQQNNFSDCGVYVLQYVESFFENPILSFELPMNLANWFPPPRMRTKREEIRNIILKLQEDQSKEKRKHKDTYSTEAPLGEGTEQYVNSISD
EBI2 conf – EBI2 (human) antagonism, single concentration confirmation; 2,400 tested, 29% active; EBI2 beta-arrestin luminescence, 7a,25-OHC antagonism; shares compounds with EBI2 antag; inhibition, % at 5 µM;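 active = inhibition of at least 50%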
EBI2 ag – counter-screen for EBI2 antagonists: EBI2 agonist activity | activation, % at 5 µM | 2,400 tested, under 10 active | EBI2-expressing cells, agonist mode, luminescence, 60 min; 0% vehicle, 100% 7α,25-dihydroxycholesterol control | shares compounds with EBI2 antag;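 active = activation of at least 50%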
bGal cs – inhibits E. coli beta-galactosidase, counter-screen for EBI2 antagonists; 2,400 tested, 1% active; inhibition, % at 5 µM; purified beta-galactosidase, luminescent Galacton Star, 15 min; shares compounds with EBI2 antag;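 active = replicate-average signal at least 3 plate SD below neutral wells, shown as high inhibition, flagging enzyme-inhibiting false positives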;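 note: higher means stronger loss of beta-gal luminescence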
Large screens that a line does not name were inactive (follow-up assays come after a bar, where shown).

CSc1ccc(CN2CCN(C(=O)COc3ccc(C)cc3)CC2)cc1	EBI2 antag 92.1 | EBI2 conf 70.5 | EBI2 ag inactive | bGal cs inactive
O=C(COc1ccc(Br)cc1)N1CCN(Cc2ccncc2)CC1	EBI2 antag 68.5 (no result: SENP7 block, AHR act, SENP8 block-2, SENP6 inh) | EBI2 conf 54.2 | EBI2 ag inactive | bGal cs inactive
CCCNC(=O)N1[C@H]2CC[C@@H]1C(C(=O)OC)=C(c1ccc(Cl)c(C(F)(F)F)c1)C2	none
COc1ccc(OCC(=O)N2CCN(C/C=C/c3ccccc3)CC2)cc1	EBI2 antag 93.4 | EBI2 conf 77.2 | EBI2 ag inactive | bGal cs inactive
O=C(c1n[nH]c(=O)c2ccccc12)N1CCC2(CC1)OCCO2	none
CC12CCC3C(CC=C4CC(O)CCC43C)C1C/C(=C\c1cccc(F)c1)C2=O (configuration not stated)	EBI2 antag 46.3 | EBI2 conf inactive | EBI2 ag inactive | bGal cs inactive
O=c1c(C=NCCN2CCNCC2)c(O)n(C2CCCCC2)c(=O)n1C1CCCCC1	none
CCOC(=O)[C@]12Cc3cc(OC)ccc3[C@H]1N(C1CCCCC1)C(=O)c1ccccc12	EBI2 antag 63.8 (no result: SENP7 block, AHR act, SENP8 block-2, SENP6 inh) | EBI2 conf inactive | EBI2 ag inactive | bGal cs inactive
COc1ccccc1CN1CCN(C(=O)COc2ccc3ccccc3c2)CC1	EBI2 antag 70.2 | EBI2 conf inactive | EBI2 ag inactive | bGal cs inactive
O=C(COc1ccc2ccccc2c1)N1CCN(CC2CC3C=CC2C3)CC1 (configuration not stated)	EBI2 antag 84.9 | EBI2 conf 62.6 | EBI2 ag inactive | bGal cs inactive
Cc1cccc(OCC(=O)N2CCN(Cc3ccncc3)CC2)c1	none
NCCCCCC(=O)OC1N=C(c2ccccc2Cl)c2cc(Br)ccc2NC1=O (configuration not stated)	none
CC(=O)Nc1ccccc1C(=O)OCc1ccc(F)cc1	none
O=c1c(C=NCc2cccs2)c(O)n(C2CCCCC2)c(=O)n1C1CCCCC1	EBI2 antag 44.1 | EBI2 conf inactive | EBI2 ag inactive | bGal cs inactive
C[C@]12CC[C@@H](O)CC1=CCC1C2CC[C@]2(C)C(=O)[C@H](F)CC12 (some centres not stated)	none
Cc1ccc2cc(CNCCc3ccccc3C)c(=O)[nH]c2c1	none
COC(=O)C1=C(c2ccc(Cl)c(C(F)(F)F)c2)C[C@@H]2CC[C@H]1N2C(=O)NCCOc1ccc(OC)cc1	EBI2 antag 44.3 | EBI2 conf inactive | EBI2 ag inactive | bGal cs inactive
O=C(COc1ccccc1)N1CCN(C2CCCC2)CC1	none
COC(=O)C1=C(c2c(C)noc2C)C[C@@H]2CC[C@H]1N2C(=O)N1CCC(O)(c2ccc(Cl)cc2)CC1	EBI2 antag 41.9 | EBI2 conf inactive | EBI2 ag inactive | bGal cs inactive
CCN(CC)CC(O)c1ccc(C2CCCC2)cc1 (configuration not stated)	none
CN1CCN(C(=O)COc2ccc3ccccc3c2)CC1	EBI2 antag 52.9 | EBI2 conf inactive | EBI2 ag inactive | bGal cs inactive
COc1ccc(OCC(=O)N2CCN(C3CCC(c4ccccc4)CC3)CC2)cc1 (configuration not stated)	EBI2 antag 85.2 | EBI2 conf 63.4 | EBI2 ag inactive | bGal cs inactive
O=C(c1c[nH]c2ccc(S(=O)(=O)N3CCC4(CC3)OCCO4)cc2c1=O)N1CCC2(CC1)OCCO2	none
O=C(COc1ccc(Br)cc1)N1CCN(Cc2ccc3c(c2)OCO3)CC1	EBI2 antag 91.7 | EBI2 conf 70.3 | EBI2 ag inactive | bGal cs inactive
O=C(COc1ccc(Cl)cc1)N1CCN(C/C=C/c2ccccc2)CC1	EBI2 antag 95.8 | EBI2 conf 86.2 | EBI2 ag inactive | bGal cs inactive
COc1ccc(N=Cc2c(O)n(CC3CCCO3)c(=O)[nH]c2=O)cc1 (configuration not stated)	EBI2 antag 54.9 | EBI2 conf inactive | EBI2 ag inactive | bGal cs inactive
CCN(CC)S(=O)(=O)c1ccc(C(=O)NC2CN3CCC2CC3)cc1 (configuration not stated)	none
O=C(COc1ccccc1)N1CCN(C/C=C/c2ccccc2)CC1	EBI2 antag 72.2 | EBI2 conf 59.8 | EBI2 ag inactive | bGal cs inactive
Cc1ccc(OCC(=O)N2CCN(Cc3ccc4c(c3)OCO4)CC2)cc1C	EBI2 antag 71.2 | EBI2 conf 57.4 | EBI2 ag inactive | bGal cs inactive
Cc1cccc(OCC(=O)N2CCN(Cc3ccc4c(c3)OCO4)CC2)c1	none
COc1ccc(OCC(=O)N2CCN(Cc3c[nH]c4ccccc34)CC2)cc1	EBI2 antag 47.5 (no result: SENP7 block, AHR act, SENP8 block-2, SENP6 inh) | EBI2 conf inactive | EBI2 ag inactive | bGal cs inactive
Cc1oc(-c2ccccc2Cl)nc1CN1C(=O)CN=C(c2ccccc2)c2ccccc21	none
COC(=O)C1=C(c2c(C)noc2C)C[C@@H]2CC[C@H]1N2C(=O)N1CCOCC1	none
CN(C)S(=O)(=O)c1cccc(C(=O)N2CCC(C(=O)O)(c3ccccc3)CC2)c1	none
COc1ccc(N=Cc2c(O)n(Cc3cccs3)c(=O)[nH]c2=O)cc1	none
CCOC(=O)[C@]12Cc3cc(OC)ccc3[C@H]1N(C)C(=O)c1ccccc12	none (no result: SENP7 block, AHR act, SENP8 block-2, SENP6 inh)
O=C(c1cc2cc(Br)ccc2[nH]1)N1CCC2(CC1)OCCO2	EBI2 antag 84.2 | EBI2 conf 66.8 | EBI2 ag inactive | bGal cs inactive
COc1ccc2nc(/N=C/c3c(O)n(-c4cccc(Cl)c4)c(=O)[nH]c3=O)sc2c1	none
COC(=O)C1=C(c2ccc(OCc3ccccc3)cc2)C[C@@H]2CC[C@H]1N2C(=O)NCc1ccccc1OC	none (no result: SENP7 block, AHR act, SENP8 block-2, SENP6 inh)
COC(=O)C1=C(c2ccc(OCc3ccccc3)cc2)C[C@@H]2CC[C@H]1N2C(=O)NCc1ccccc1C(F)(F)F	EBI2 antag 62.9 (no result: SENP7 block, AHR act, SENP8 block-2, SENP6 inh) | EBI2 conf inactive | EBI2 ag inactive | bGal cs inactive
Nc1c(C(=O)NCCN2CCOCC2)c2nc3ccccc3nc2n1Cc1ccccc1	EBI2 antag 74.1 | EBI2 conf inactive | EBI2 ag inactive | bGal cs inactive
COc1ccc(CNCCc2c(C)[nH]c3ccc(OC(F)(F)F)cc23)c(OC)c1	none
O=c1cccc2n1CC1CC2CN(c2ncnc3c2cnn3-c2ccccc2)C1 (configuration not stated)	none
